# Experimental data: PubChem BioAssay
# Calls of active or inactive are those of the source.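 The calls were made as follows, unless noted: active = fluorescence slope higher than the sample average by over 3 SD (cut at about -0.22 in these data, passing the limit was not always enough); inactive = the rest.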
# Tests used:
# [1] = inhibitors of TNFa-induced NFkB p65 translocation, primary screen, imaging, HUVEC, MLSMR starter and 10KST1 sets (AID 438;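 active = inhibition above 20% together with a positive visual image hit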;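 also: compound added about 3h40 before a 20 min TNFalpha stimulation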;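 as to inhibition: signal is the nuclear over cytoplasmic p65 intensity ratio per well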); conditions: HUVEC TNFa-induced p65 nuclear translocation; cell count: measured here: nuclei count (cytotoxicity indicator), at 2.08 µM; inhibition: at 2 µM, stronger effect = higher value, 0% TNFa-plus-vehicle, 100% no-TNFa wells
# [2] = reduction of polyQ htt aggregates in cells – imaging, exon1htt(103Q)mCFP cells, high-content imaging, primary screen (AID 483;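 active = visual image review flags a hit and inhibition of aggregation exceeds 20%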;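 also: compound exposure lasted 3 days before fixation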;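 as to nuclei count: percent of the per-plate median nuclei count of sample wells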); conditions: exon1htt(103Q)mCFP cell line, aggregate imaging, at 2 µM; inhibition of aggregation: stronger effect = higher value; nuclei count: measured here: cell count, toxicity
# [3] = endothelial E-selectin expression blockers – imaging, HUVEC, immunofluorescence, MLSMR starter and 10KST1 sets, primary screen (AID 487;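 active = visually confirmed hit in the image check and inhibition above 20%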;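 as to inhibition: signal is fraction of cell area covered by stained E-selectin grains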;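 as to nuclei count: 100% = median nuclei count of all wells on the same plate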); conditions: HUVEC TNFalpha-induced E-selectin immunofluorescence imaging, at 2 µM; inhibition: stronger effect = higher value; nuclei count: measured here: cell number, toxicity
# [4] = target: Voltage-gated potassium channel subunit beta-2 (Rattus norvegicus) (UniProt P62483); assay: inhibitors of rat Kvbeta2 reductase activity – biochemical, NADPH fluorescence, primary screen (AID 622); conditions: recombinant KvBeta, 4-cyanobenzaldehyde reduction, at 10 µM, stronger effect = higher value;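 also: slope of raw intensity against log time taken from 70 to 1610 s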
# Voltage-gated potassium channel subunit beta-2 (Rattus norvegicus), sequence (P62483 whole entry, looked up): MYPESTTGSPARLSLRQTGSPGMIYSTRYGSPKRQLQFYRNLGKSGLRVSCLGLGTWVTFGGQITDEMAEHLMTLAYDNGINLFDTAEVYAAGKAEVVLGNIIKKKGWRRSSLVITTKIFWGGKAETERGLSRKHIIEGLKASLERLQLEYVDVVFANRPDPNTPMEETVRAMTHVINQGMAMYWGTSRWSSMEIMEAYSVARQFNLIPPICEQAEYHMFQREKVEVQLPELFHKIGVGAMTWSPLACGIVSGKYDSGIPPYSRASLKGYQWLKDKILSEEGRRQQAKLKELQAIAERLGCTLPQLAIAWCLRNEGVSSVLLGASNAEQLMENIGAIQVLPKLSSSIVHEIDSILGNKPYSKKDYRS
# [5] = target: Voltage-gated potassium channel subunit beta-2 (Rattus norvegicus) (UniProt P62483); assay: enhancers of rat Kvbeta2 NADPH turnover – biochemical, NADPH fluorescence, primary screen (AID 623;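 active = NADPH fluorescence slope more negative than the mean of all samples by about 3 SD, 99.7% confidence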;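 also: fluorescence intensity change per second fitted from 20 to 320 s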); conditions: Recombinant KvBeta, NADPH fluorescence decrease slope, 10 min; at 10 µM; stronger effect = lower value
# [6] = target: Alpha-2C adrenergic receptor (Homo sapiens) (UniProt P18825); assay: compounds altering alpha2C-coupled GIRK flux – cell-based, HEK293 alpha2C/GIRK1/2, thallium flux, primary screen (AID 624;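 active = fluorescence slope after compound addition differing from the mean of all screened samples at 99.7% confidence, in either direction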;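 also: slope of fluorescence ratio to pre-addition baseline per second over 15 to 24 s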); conditions: thallium flux BTC fluorescence, at 10 µM, actives lie on both sides
# Alpha-2C adrenergic receptor (Homo sapiens), sequence (P18825 whole entry, looked up): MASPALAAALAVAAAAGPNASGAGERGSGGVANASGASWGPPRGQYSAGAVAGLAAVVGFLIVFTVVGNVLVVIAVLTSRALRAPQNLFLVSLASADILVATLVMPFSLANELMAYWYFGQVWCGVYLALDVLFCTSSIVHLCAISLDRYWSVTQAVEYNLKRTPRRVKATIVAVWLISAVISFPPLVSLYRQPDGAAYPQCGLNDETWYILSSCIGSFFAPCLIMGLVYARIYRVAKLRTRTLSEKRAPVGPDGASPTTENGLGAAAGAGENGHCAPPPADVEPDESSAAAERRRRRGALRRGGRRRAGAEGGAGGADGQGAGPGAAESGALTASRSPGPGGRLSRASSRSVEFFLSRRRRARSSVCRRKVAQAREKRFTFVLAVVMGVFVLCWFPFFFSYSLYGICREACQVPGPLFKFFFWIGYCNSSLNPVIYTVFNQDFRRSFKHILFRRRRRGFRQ
# [7] = blockers of RIG-like receptor reporter activation – cell-based, Sendai virus stimulus, luciferase, 10K MLSCN set, TLR/RLR signaling modifier project, primary screen (AID 602276;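 active = inhibition at or above 50% at 10 µM; inactive = inhibition below 50%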;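 also: firefly luciferase from ISG56 promoter only with Renilla not read in this screen; 0% = Sendai virus plus DMSO and 100% = medium plus DMSO without virus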); conditions: HEK293 RL24 IRF3 luciferase reporter, at 10 µM, stronger effect = higher value
# [8] = TLR3 IRF3 reporter activation blockers – cell-based, poly I:C stimulus, luciferase, 10K MLSCN set, primary screen (AID 602277;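 active = inhibition of the reporter signal at or above 50%; inactive = inhibition below 50%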); conditions: HEK293-TLR3 RL24 IRF3 luciferase reporter, at 10 µM, stronger effect = higher value
SMILES,cell count [1],inhibition [1],inhibition of aggregation [2],nuclei count [2] [%],inhibition [3],nuclei count [3] [%],fluorescence slope [4],NADPH fluorescence slope [5],slope [6],inhibition [7],inhibition [8]
CC(C)CN(C(=O)COC(=O)Cc1n[nH]c(=O)c2ccccc12)C1CCS(=O)(=O)C1 (stereo not drawn),399,1.7% (inactive),14.7% (inactive),96.8,-65.6% (inactive),108,-0.586 (inactive),-1.4e-05 (inactive),0.00565 (inactive),12% (inactive),34.3% (inactive)
COc1ccc(S(=O)(=O)N2CCN(Cc3ccc(Cl)cc3)CC2)cc1,554,-5.4% (inactive),24.4% (inactive),61.1,-97.9% (inactive),148,-0.458 (inactive),-9.2e-06 (inactive),0.00502 (inactive),0.485% (inactive),-1.64% (inactive)
CCc1ccccc1OCCCCN1CCCC1,454,-4.1% (inactive),10.6% (inactive),89.5,-88.7% (inactive),75.1,-0.518 (inactive),-4.4e-05 (inactive),0.00548 (inactive),-4.55% (inactive),-12.9% (inactive)
COc1ccc(N2CCN(CCCNC(=O)C3CCCN(S(=O)(=O)c4cnc[nH]4)C3)CC2)cc1 (stereo not drawn),604,33.9% (active),-29.9% (inactive),89.3,-87.7% (inactive),122,-0.537 (inactive),-5.9e-06 (inactive),0.0058 (inactive),-10.4% (inactive),17.4% (inactive)
CCCc1cc(C(=O)Nc2sc3c(c2C#N)CCC3)no1,633,-2.9% (inactive),11.9% (inactive),95.8,-34.8% (inactive),116,-0.568 (inactive),-2.8e-05 (inactive),0.00643 (inactive),7.08% (inactive),10.9% (inactive)
O=C(O)c1ccc2c3c(ncnc13)-c1ccccc1C2=O,336,-10.1% (inactive),-50.8% (inactive),9.6,-34.1% (inactive),93,-0.155 (inactive),-4.9e-06 (inactive),0.0028 (inactive),18.4% (inactive),26.7% (inactive)
CCCCCC1CC(CC(C)C(=O)Nc2nncs2)C(=O)O1 (stereo not drawn),629,-7.3% (inactive),-20.6% (inactive),112,-68% (inactive),85.5,-0.369 (inactive),2.3e-05 (inactive),0.00624 (inactive),11.3% (inactive),20.7% (inactive)
O=C(Nc1ccc(OC(=O)c2ccco2)cc1)c1ccco1,239,-2.2% (inactive),-7.4% (inactive),92,10.8% (inactive),101,-0.442 (inactive),-1e-05 (inactive),0.00563 (inactive),4.1% (inactive),-1.78% (inactive)
CCn1c2ccccc2c2cc(N)ccc21,705,-34.5% (inactive),17.8% (inactive),91.5,-37.7% (inactive),107,-0.458 (inactive),5.8e-06 (inactive),0.00355 (inactive),8.66% (inactive),15.3% (inactive)
CCc1nc(N)c(C#N)c(-c2ccncc2)c1C,598,6.3% (inactive),-19.7% (inactive),100,-24.5% (inactive),106,-0.605 (inactive),-3.1e-05 (inactive),0.00327 (inactive),9.38% (inactive),19.4% (inactive)
CCOC(=O)c1cc2c(=O)n3ccccc3nc2n(CC(C)C)c1=NC(=O)c1ccco1,659,-13.4% (inactive),6.2% (inactive),96.7,-49.4% (inactive),112,-0.532 (inactive),-5.6e-06 (inactive),0.00344 (inactive),2.77% (inactive),20.4% (inactive)
Cc1ccc(C)c(N2CCN(S(=O)(=O)c3ccc4c(c3)OCCO4)CC2)c1,521,-2.6% (inactive),-13.4% (inactive),134,-136% (inactive),209,-0.64 (inactive),3.2e-05 (inactive),0.00722 (inactive),10.2% (inactive),16.3% (inactive)
CCC1CCc2c(sc3ncnc(N4CCOCC4)c23)C1 (stereo not drawn),588,-4.4% (inactive),-3.1% (inactive),25.7,-4% (inactive),114,-0.469 (inactive),-4.6e-05 (inactive),0.00589 (inactive),-6.27% (inactive),13.8% (inactive)
O=C(C1CCN(S(=O)(=O)c2cccc3cccnc23)CC1)N1CCN(C2CCCCC2)CC1,412,10.7% (inactive),3.3% (inactive),69.2,-22.1% (inactive),106,-0.565 (inactive),-1.6e-05 (inactive),0.00678 (inactive),-4.22% (inactive),35.6% (inactive)
O=C(CN1C(=O)NC2(CCCCC2)C1=O)Nc1ccc(S(=O)(=O)N2CCOCC2)cc1,460,5.2% (inactive),-2.3% (inactive),93.7,29.7% (inactive),96.2,-0.49 (inactive),-7.9e-06 (inactive),0.00589 (inactive),9.77% (inactive),34.3% (inactive)
N#Cc1nc(-c2ccco2)oc1N1CCN(c2cccc(Cl)c2)CC1,744,-7.5% (inactive),20.8% (inactive),123,-75.1% (inactive),109,-0.334 (inactive),2.4e-05 (inactive),0.00657 (inactive),8.62% (inactive),-3.74% (inactive)
O=C(c1cccnc1)N1CCN(Cc2ccc3c(c2)OCO3)CC1,64,11% (inactive),-2.8% (inactive),88.3,29.2% (inactive),87.6,-0.411 (inactive),-5.6e-05 (inactive),0.00498 (inactive),14.2% (inactive),13.5% (inactive)
O=c1c2ccccc2nc2n1CCN2,338,4.6% (inactive),-10.3% (inactive),108,-115% (inactive),131,-0.573 (inactive),7.7e-06 (inactive),0.00443 (inactive),21.2% (inactive),20.6% (inactive)
O=C(CCSc1nc(-c2ccco2)cc(C(F)(F)F)n1)Nc1ccc2c(c1)OCO2,429,1.8% (inactive),30.3% (inactive),95.1,-52.9% (inactive),161,-0.386 (inactive),2.5e-05 (inactive),0.00312 (inactive),-4.65% (inactive),-14.1% (inactive)
C/C(N)=C(/C#N)C(=O)CSc1nnc(Nc2c(C)cccc2C)s1,354,13.1% (inactive),8.1% (inactive),70.3,-30.9% (inactive),119,-0.586 (inactive),-5.6e-05 (inactive),0.00543 (inactive),6.86% (inactive),2.86% (inactive)
CS(=O)(=O)c1ccc2nc(NC(=O)C3C4C=CC(C4)C3C(=O)O)sc2c1 (stereo not drawn),475,12.5% (inactive),0.5% (inactive),96.1,-113% (inactive),115,-0.41 (inactive),1e-05 (inactive),0.00376 (inactive),1.15% (inactive),6.4% (inactive)
CCN(CC)CCN1C(=O)c2oc3ccc(F)cc3c(=O)c2C1c1ccncc1 (stereo not drawn),598,-12.9% (inactive),-2.9% (inactive),102,-5.7% (inactive),111,-0.536 (inactive),-4.3e-05 (inactive),0.00733 (inactive),15.9% (inactive),44.8% (inactive)
O=C1NC(=O)C(CC(=O)N(Cc2ccco2)C2(C(=O)NC3CCCC3)CCCCC2)N1 (stereo not drawn),670,-7.4% (inactive),28.8% (active),106,-67.8% (inactive),127,-0.534 (inactive),-3.9e-05 (inactive),0.00746 (inactive),-0.4% (inactive),18.4% (inactive)
CC(=O)Nc1ccc(S(=O)(=O)NCc2csc(-c3cccnc3)n2)cc1,356,-10.2% (inactive),-11.8% (inactive),108,-19.2% (inactive),101,-0.511 (inactive),-3.4e-05 (inactive),0.00545 (inactive),9.95% (inactive),22.2% (inactive)
CCN(CC)c1ccc2cc(NC(=O)CCC(=O)O)c(=O)oc2c1,463,-21.1% (inactive),-6.8% (inactive),95,-33% (inactive),101,-0.0111 (active),-5.3e-06 (inactive),0.00247 (inactive),50.8% (active),92.5% (active)
CC(=O)N1CCc2cc(Br)cc(S(=O)(=O)NCCCN3CCCC(C)C3)c21 (stereo not drawn),379,0.3% (inactive),-1.8% (inactive),104,-170% (inactive),96,-0.47 (inactive),1.8e-05 (inactive),0.00613 (inactive),-7.41% (inactive),12.2% (inactive)
COc1ccc(NC(=O)CN2CCN(CC(=O)Nc3cc(OC)cc(OC)c3)CC2)cc1,306,-3.6% (inactive),8% (inactive),89.1,4.7% (inactive),84.6,-0.442 (inactive),-0.000127 (inactive),0.00643 (inactive),13.3% (inactive),32.4% (inactive)
Fc1ccc(-c2ccc(-c3nn4c(-c5ccco5)nnc4s3)o2)cc1,243,-2.4% (inactive),1.7% (inactive),92.7,-25.8% (inactive),101,-0.394 (inactive),-3e-05 (inactive),0.00935 (inactive),-5.55% (inactive),-13.1% (inactive)
